This is a sample that favours compounds with a hit; in the whole collection about 3% have one here.
SKOV3 invasion = inhibitors of ovarian cancer cell adhesion and invasion in omental model | SKOV3ip1-GFP adhesion/invasion on 3D omental model, fluorescence | AID 1963576 | 0.1% of 46,000 active | Potency, µM (titrated, usually from 45.8 µM), without a hit: at the highest dose activity change, negative = inhibition, most hits filed as inhibitors;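 further: plate controls were DMSO wells for no effect and tomatine positive control wells for full effect; nearly all actives have a fitted effect of over 65% in size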
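qHTS, 4-pt dose (0.36-46 umol/L); SKOV3ip1-GFP, 1,200 cells/well, no FBS; primary omental fibroblast/mesothelial co-culture 48 h pre-grown; 2 h RT + 16 h 37 C; PBS wash, 4% PFA; GFP count 488/509 nm.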
pS6 MEF inh = inhibitors of mTORC1 signaling in Tsc2-/- p53-/- MEF cells | Tsc2-/- p53-/- MEF, phospho-rpS6 immunofluorescence/PI, 24 h | 0.78% of 44,000 active | Potency, µM (titrated, usually from 38.3 µM), without a hit: top-dose activity change, negative = inhibition, actives largely listed as inhibitors;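 further: plate controls were DMSO for no effect and rapamycin for full effect; nearly all actives have a fitted effect of over 50% in size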
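Read-out: phospho-S6 Alexa-488 intensity over PI intensity per well, scored as % active cells using thresholds from rapamycin (7.5 nM) and DMSO controls. Tsc2-/-, p53-/- MEFs exposed to compound for 24 h; PI cell count recorded as viability.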
S16 viability = cytotoxicity in S16 Pmp22-F2sN Schwann cells; Potency, µM (highest dose often 57.5 µM), for the others: at the top dose activity change, negative = cytotoxicity, actives largely listed as cytotoxic; S16 Pmp22-F2sN Schwann cells viability, CellTiter-Glo, 24 h; 0.48% of 43,000 active; further: nearly all actives have a fitted effect of over 65% in size
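CellTiter-Glo counter-screen, qHTS, 1536-well. Cells: S16(c9) Pmp22-F2sN, 500-1,000/well in DMEM + 10% FBS. Cpd 23 nL pin transfer, 24 h, 37C/5% CO2. Read: luminescence, CCD imager.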
PMP22 txn = modulators of PMP22 gene transcription in S16 Schwann cells | S16 Pmp22-F2sN Schwann cells (luciferase reporters placed in the Pmp22 gene), FLuc/NLuc coincidence luminescence, 24 h | Potency, µM (top dose mostly 57.5 µM), for the others: top-dose activity change, negative = inhibition, actives largely listed as inhibitors | 2% of 43,000 active; active means clear falling dose curves in both reporters; inconclusive means both reporters move, but less clearly or upward; inactive means either reporter flat; the % is the NLuc reporter signal
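Reporter cells (S16 Pmp22-F2sN, 500–1,000 per well) exposed to compounds for 24 h, 37C, 5% CO2; lysis with FLuc read after 10 min, then Stop&Glo and NLuc read after 10 min.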
p53null 39C kill = p53 null cell cytotoxicity, nonpermissive temperature | AID 904 | Potency, µM (doses to about 46.1 µM), inactives show at the top dose activity, negative = cell killing, most hits filed as cytotoxic | H1299 p53-null (neo) cells, 39C, ATPlite viability, 24 h | 0.97% of 55,000 active;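 further: 0% = DMSO only and -100% = full killing by 100 µM tamoxifen; nearly all actives have a fitted effect of over 50% in size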
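ATP-luminescence viability readout (ATPlite, 20 min RT) after 24 hr compound treatment at 39C of H1299-neo or H1299-p53A138V cells; titration up to 46 uM; normalized to DMSO and 100 uM tamoxifen; Hill-fit AC50.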
p53null 32C kill = kills p53 null cells at the permissive temperature; H1299-neo p53 null cells, ATP luminescence, 24 h, 32C; Potency, µM (series often up to 46.1 µM), for inactives: top-dose activity change, negative = cytotoxicity, usual class: cytotoxic; AID 903; 0.62% of 55,000 active;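 further: 0% = DMSO only and -100% = full killing by 100 µM tamoxifen; nearly all actives have a fitted effect of over 55% in size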
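H1299-neo (p53-null) cells, 600/well, were pre-incubated overnight at 37C, then exposed to compounds at up to 46 uM for 24 hr at 32C. Viability was measured as ATP content by luminescence, and AC50 values came from Hill fits.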
* hit, by the source's call; i = inactive; ? = inconclusive; nt = no result given; [ ] = remark or other dose. Unless noted, the call rests on the fitted dose curve; in most records, active means well fitted curve in the direction sought with a large enough effect; inconclusive means small, poorly fitted or top-dose-only effect, or another doubt; inactive means no such curve, though single readings can be large; an effect the other way counts as inactive or inconclusive. Unless noted, on the % scale 0 is the no-effect control and ±100 the full control effect; potency means the concentration at half of the fitted maximal effect.

SMILES	SKOV3 invasion	pS6 MEF inh	S16 viability	PMP22 txn	p53null 39C kill	p53null 32C kill
C#Cc1cccc(Nc2ncnc3cc(OC)c(OCCCCCCC(=O)NO)cc23)c1	6.3%	nt	nt	nt	nt	nt
CC[C@H](C=C[C@@H](C)[C@H]1CC[C@H]2[C@@H]3CC=C4C[C@@H](O)CC[C@]4(C)[C@@H]3CC[C@]12C)C(C)C	0.7%[23.2 µM]	nt	nt	nt	nt	nt
COc1ccccc1Cn1cc(C(=O)c2ccc(Cl)cc2)c(=O)c2ccccc21	?	3.29µM*	?	?	?	2.0%
O=C(C=Cc1cccnc1)NCCCCC1CCN(C(=O)c2ccccc2)CC1	3.8%	nt	nt	nt	nt	nt
C[C@@H](O[C@H]1OCCN(Cc2n[nH]c(=O)[nH]2)[C@@H]1c1ccc(F)cc1)c1cc(C(F)(F)F)cc(C(F)(F)F)c1	-12.0%	nt	nt	nt	nt	nt
CCN1CCN(c2cc(C)c3cc(NC(=O)/C=C/c4cccc(OC)c4OC)ccc3n2)CC1	?	?	?	-17.6%	?	-17.5%
Cn1cc(C(=O)O)c(=O)c2cc(S(=O)(=O)N3CCOCC3)ccc21	-5.6%	-0.4%	14.1µM*	?	4.4%	-4.1%
CCOc1cc(CNCCc2ccccc2)ccc1OCC(=O)NC(C)(C)C	nt	nt	nt	nt	15.8µM*	-1.0%
CCCN(CCC)CCNC(=O)C1CCN(c2nc3ccc(CC)cc3s2)CC1	?	16.5µM*	?	?	?	?
Cc1ccc(C)c(CSc2ccc3nnc(CCNS(=O)(=O)c4ccccc4)n3n2)c1	37.2%	0.5%	0.2%	-5.9%	-0.9%	-4.8%
COc1ccc(OC)c(S(=O)(=O)NCC(c2cccs2)S(=O)(=O)c2ccc(F)cc2)c1 (configuration not stated)	-2.0%	?	?	?	19.4%	-5.6%
O=C(CSc1nnc(-c2ccccc2F)o1)Nc1ccccc1Cl	i	-3.5%	-16.9%	9.3%	7.94µM*	-20.8%
CCC(=O)C1=C(c2ccc(F)cc2)N(C(=O)CC)n2cnnc2S1	i	11.7µM*	?	?	-1.1%	-2.1%
CC1CCN(c2cc(N3CCN(C)CC3)ccc2NC(=O)c2cc(C#N)c[nH]2)CC1	23.3%	nt	nt	nt	nt	nt
COc1ccccc1Cn1cc(C(=O)c2ccc(Cl)cc2)c(=O)c2cc3c(cc21)OCCO3	0.2%	-6.6%	1.4%	?	-20.2%	-6.4%
Cc1ccc(Cl)cc1NC(=O)c1cnn2c(C(F)F)cc(-c3ccccc3)nc12	4.6%	-28.8%	14.8%	-26.4%	-2.2%	-5.4%
O=C(C=CC#Cc1cccc(NS(=O)(=O)c2ccccc2)c1)NO	-9.7%	nt	nt	nt	nt	nt
COc1ccc(OC)c(NC(=O)c2noc3c2CCCC3)c1	1.5%	3.5%	-4.1%	-7.6%	-14.6%	-5.8%
CCN(CC)CCNC(=O)c1ccc2c(=O)n3nc(Nc4ccccc4OC)sc3nc2c1	i	-0.4%	10.8%	?	?	-19.4%
CC(/C=N/Nc1nc2ccccc2[nH]1)=C\c1ccccc1	nt	nt	nt	nt	?	7.94µM*
C1Cc2[nH]nc(-c3nn[nH]n3)c2C1	-6.9%	nt	nt	nt	nt	nt
COc1ccc2nc3sc(C(=O)Nc4cc(Cl)c(OC)cc4OC)cc3cc2c1	0.4%	4.2%	2.8%	-5.9%	10µM*	-9.4%
O=C(N/N=C/c1sc2ccccc2c1O)c1ccccc1	nt	nt	nt	nt	nt	7.08µM*
COC(=O)CN1C(=O)C(C)(C)c2cc(S(=O)(=O)Nc3ccc(Br)cc3F)ccc21	-12.9%	13.1µM*	4.7%	29.8%	-1.0%	1.9%
CON=C(C(=O)N[C@@H]1C(=O)N2C(C(=O)O)=C(Cn3ccc(=N)n3CCO)CS[C@H]12)c1csc(N)n1	-9.4%	nt	nt	nt	nt	nt
SMILES	SKOV3 invasion	pS6 MEF inh	S16 viability	PMP22 txn	p53null 39C kill	p53null 32C kill
COc1ccc(F)cc1S(=O)(=O)NCC(c1ccco1)S(=O)(=O)c1ccc(F)cc1 (configuration not stated)	i	-4.5%	15.8µM*	18.9µM*	18.1%	3.8%
CC(C)(C)Cn1c(N)nc2ccc(-c3[nH]c(C(C)(C)C)nc3-c3ccc(F)cc3)nc21	2.8%	nt	nt	nt	nt	nt
COc1cccc(C2CC(=O)Nc3cc4c(cc32)OCCO4)c1OC (configuration not stated)	-9.9%	14.7µM*	-33.3%	0.2%	1.5%	18.3%
CN1CCN(c2ncc(-c3cc(Cl)cc(Cl)c3Cl)c(N)n2)CC1	3.3%	nt	nt	nt	nt	nt
COC(=O)c1c(SCC(=O)Nc2cccc(C(F)(F)F)c2)[nH]c2ccccc2c1=O	i	-0.9%	?	-61.4%	3.16µM*	?
COC(=O)c1ccc(Nc2nc(-c3ccc(C)cc3)nc3ccccc23)cc1	26.9%	-5.8%	2.0%	-30.9%	15.8µM*	?
Cc1[nH]c(C=C2C(=O)Nc3ccccc32)c(C)c1CCC(=O)O	-24.1%	nt	nt	nt	nt	nt
COc1ccc(CC2=NN3C([C@@H](CCc4ccccc4)[C@@H](C)O)=NC(C)C3C(=O)N2)cc1OC (some centres not stated)	-8.9%	nt	nt	nt	nt	nt
COc1cccc(/C=N/Nc2nnc(C)n2N)c1OCc1ccccc1Cl	nt	nt	nt	nt	17.8µM*	nt
COc1ccc(C(=O)Nc2cc(-c3nc4ccccc4s3)ccc2OC)cc1	?	16.5µM*	?	?	-8.3%	3.7%
O=C(/C=C/c1cn(CC(O)CN2CCCCCC2)c2ccccc12)c1ccccc1 (configuration not stated)	-12.1%	?	?	?	-21.5%	-8.9%
CCOC(=O)c1ccc(N2C(=O)c3n[nH]c(-c4ccco4)c3C2c2ccc(O)c(OCC)c2)cc1 (configuration not stated)	-1.7%	?	?	?	26.8%	7.8%

Screening results as filed in PubChem.
